# NCOA3 inh: human NCOA3 inhibition; Q9Y6Q9; HEK293 GAL4-SRC3 luciferase reporter, luminescence; inhibition, % at 3.6 µM; 360,000 tested, 0.17% active; AID 588352;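 active = inhibition above a per-campaign cutoff, the mean of all compounds plus 3 SD, cut at about 60% in these data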;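 also: 0% = DMSO-treated cells and 100% = gossypol-treated cells at 36 µM; higher means less SRC3-driven luciferase light from the GAL4 reporter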
# NCOA2 inhibitor: human SRC2 (NCOA2) inhibition. AID 651957. inhibition, % at 9 µM. 370,000 tested, 0.17% active. Q15596. HEK293 GAL4-SRC2 luciferase reporter, luminescence;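 active = inhibition above the mean inhibition of all tested compounds plus 3 SD, set per campaign, cut at about 52% in these data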;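 also: 0% = DMSO treated cells and 100% = cells given Gossypol at 36 µM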
# SRC1 inh: human NCOA1 inhibition | 360,000 tested, 0.12% active | HEK293 GAL4-SRC1 luciferase reporter, luminescence | inhibition, % at 3.6 µM;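 active = inhibition above the campaign mean plus 3 SD, with each screening campaign given its own cutoff, cut at about 60% in these data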;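 also: 0% = DMSO treated cells and 100% = gossypol at 36 µM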
# GalR3 antagonist: antagonists of human GalR3 | O60755 | AID 651719 | inhibition, % at 3 µM | HEK293 GalR3-CNG cAMP membrane potential fluorescence; galR3 body fused to GalR1 C-terminus | 360,000 tested, 0.44% active;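 active = inhibition above the screen-wide average plus 3 SD, cut at about 13% in these data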;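 also: forskolin and galanin both at EC90 stimulate the cells; cAMP rise reported by CNG channel membrane potential dye signal; 0% = forskolin plus galanin with DMSO and 100% = forskolin alone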
# NR5A2 inv ag: NR5A2 inverse agonism in reporter assay; HEK293T StAR-luciferase reporter, LRH-1 transfected, 24 h; inhibition, % at 3.6 µM; 360,000 tested, 0.13% active;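 active = inhibition above the mean inhibition of all tested compounds plus 3 SD, cut at about 73% in these data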;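 also: 0% = DMSO wells and 100% = reporter-only cells lacking LRH-1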
# NR2F2 inh: inhibitors of human COUP-TFII (NR2F2) | P24468 | HEK293T NGFI-A luciferase reporter, luminescence | inhibition, % at 8.6 µM | 370,000 tested, 0.7% active;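 active = inhibition above a per-plate cutoff, mean inhibition of test wells between control levels plus 3 SD, cut at about 38% in these data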;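 also: cells cotransfected with COUP-TFII expression vector driving the NGFI-A reporter; 0% = median of COUP-TF2 test wells and 100% = reporter-only cells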
# VP16 Luc counter: inhibits VP16 reporter, flagging COUP-TFII antagonist hits. shares compounds with NR2F2 inh. HEK293 Gal4-VP16 luciferase reporter, luminescence. inhibition, % at 8.5 µM. 2,500 tested, 25% active; in the data active = inhibition above about 13%
# COUP-TFII conf: confirmation of human COUP-TFII (NR2F2) inhibitors; shares compounds with NR2F2 inh; HEK293 NGFI-A luciferase reporter, luminescence; inhibition, % at 8.5 µM; 2,500 tested, 45% active; AID 687008;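 active = mean inhibition over three repeats above a set limit taken from the earlier primary screen, cut at about 38% in these data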;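 also: 100% = cells given the luciferase reporter alone without the COUP-TF2 vector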
# * marks the source's active call; other numbers are inactive results; / = no result shown; ! = not active in a repeat. Shown are actives, neighbours in structure and some others; about 1.1% of the full set was active somewhere.
SMILES,NCOA3 inh,NCOA2 inhibitor,SRC1 inh,GalR3 antagonist,NR5A2 inv ag,NR2F2 inh,VP16 Luc counter,COUP-TFII conf
Cc1ccccc1N=C1SCCN1C(=O)CN1C(=O)NC2(CCCC2)C1=O,-6.7,26.1,15.1,-2.1,5.3,10.7,/,/
CCCCCCCCN1CCS(=O)(=O)N(Cc2ccc(F)cc2)C(C(=O)OC)C1 (stereo unspecified),/,22.1,/,/,/,12.6,/,/
Cc1[nH]nc(C(F)(F)F)c1N=NN1CCOCC1,14.1,29.6,1.5,-4.1,24.4,48.6*,12.7,46.4*
COc1ccc(NC(=O)C2CCN(S(=O)(=O)c3ccc(N4CCCC4=O)cc3)CC2)c(OC)c1,7.1,14.8,15.3,-7.2,8.9,3.2,/,/
COc1ccccc1-c1nc(-c2ccccn2)no1,-61.0,5.2,-31.7,2.2,-68.0,6.8,/,/
COc1ccc(NC(=O)CSc2nnc(-c3cccc(O)c3)o2)cc1,4.0,-10.9,4.0,-11.4,21.7,-9.7,/,/
C=CCSc1nc2ccccc2n1C(=O)/C=C/c1cc(OC)c(OC)c(OC)c1,36.2,6.4,-6.8,-4.5,-28.4,46.0*,16.5*,71.1*
C[C@@H]1[C@H](c2ccccc2)OC(O)([C@H](Cc2ccccc2)NC(=O)OC(C)(C)C)CN1C (stereo partly specified),/,/,/,/,/,15.8,/,/
O=C(NCCc1c[nH]c2ccccc12)c1cc([N+](=O)[O-])cc([N+](=O)[O-])c1,12.2,13.9,1.8,-8.6,10.4,12.4,/,/
O=c1[nH]c(-c2ccccc2)cn1C1CCN(Cc2ccc(-c3nc4ccc(Br)cc4nc3-c3ccccc3)cc2)CC1,/,5.0,/,-1.3,/,-6.2,/,/
COc1ccccc1N1CCN(C(=O)CCC(=O)N2CCN(c3ccc(F)cc3)CC2)CC1,13.0,14.0,15.5,-8.1,0.6,39.8*,-4.3,5.0
CCN1CCN(C(=O)c2cccc(OC3CCN(S(=O)(=O)N(C)C)CC3)c2)CC1,15.5,-41.6,-34.2,-2.2,-27.7,-12.4,/,/
COc1ccc2nc(NC(=O)C3CCN(S(=O)(=O)c4cccc5nsnc45)CC3)sc2c1,17.7,49.2,-0.9,-3.6,14.3,77.6*,4.8,50.8*
C(=N\Nc1nc2ccccc2s1)/c1ccccn1,/,68.8*,/,-7.0,/,62.5*,69.7*,79.6*
O=C(N/N=C/c1cccc2ccccc12)c1ccncc1,-5.5,-10.0,6.1,-2.2,1.5,1.6,/,/
CCCCCCCCCCCCCCCC[n+]1ccccc1,35.7,8.9,8.9,-1.2,47.5,50.8*!,1.4,26.2
CN1CCN(C(=O)c2cnc(Cc3c[nH]c4ccccc34)c(I)c2)CC1,-17.7,8.6,-10.5,-6.7,8.8,-0.9,/,/
COc1ccc(CCc2nnc(CCC(=O)N(C)Cc3ccnc4ccccc34)o2)cc1,18.6,10.2,4.8,-5.3,25.5,39.8*,-28.5,17.2
CC(Sc1nc2ccccc2c(=O)n1C)C(=O)N(C)C1CCCCC1 (stereo unspecified),12.1,25.8,17.6,-6.2,27.9,46.3*,6.4,26.2
CCc1cccc(NC(=O)Cc2ccc(OC)c(OC)c2)c1,24.9,8.4,-1.2,1.3,28.4,39.5*,11.7,32.0
Nc1ncnc2c(C3OC(CO)C(O)C3O)c[nH]c12 (stereo unspecified),94.0*,69.5*,94.2*,-5.6,99.5*,81.8*,48.9*,80.6*
Cc1cc(C(=O)COC(=O)c2ccccc2O)c(C)n1Cc1cccs1,86.7*,85.7*,89.8*,-8.2,93.9*,96.6*,81.0*,104.4*
COC(=O)[C@]1(C#N)CC(=O)N(Cc2ccc(Cl)cc2)[C@@H]1c1ccccc1,/,6.0,/,/,/,-3.8,/,/
Cc1cc(C(=O)COC(=O)c2ccccc2Br)c(C)n1CC1CCCO1 (stereo unspecified),84.0*,82.0*,82.0*,-1.9,81.5*,90.3*,84.5*,101.3*
Cc1cc(C)cc(NC(=O)N2CCC(c3nc4ccc(Cl)cc4[nH]3)CC2)c1,/,1.2,/,/,/,18.0,/,/
COc1cccc(N2CCN(C(=O)c3ccc(CSc4nc5ccncc5[nH]4)cc3)CC2)c1,-11.9,18.0,-11.4,-1.1,-12.5,42.0*,1.6,16.1

# Source: PubChem BioAssay
